In the supplement of paper PMC10849652:
Targets with a hit are over-represented here; the source holds about 7,900 in all. About 0.6% of all pairs of compound and target were hits.

These targets were tested with Cn1cc(-c2ccc3c(c2)CCN3C(=O)Cc2cccc(C(F)(F)F)c2)c2c(N)ncnc21 (assay: log2 fold change, soluble protein after heating vs DMSO (PISA); higher = thermal stabilisation; K562 cells, 10 uM, 30 min; active = over 0.2 and 3.5 SD of the protein, either way, in both replicates (recomputed)).
Method in brief: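 Soluble protein was defined as the supernatant after 21,000xg for 90 min. It came from K562 cells at 2×10^6 cells/mL given 10 μM compound for 30 min, heated in aliquots for 3 min across 48°C-58°C, pooled, and extracted in PBS with 0.5% NP-40 at 4°C, and was quantified by TMTpro 16plex LC-MS/MS with equalised channel sums. Thermal stability against control samples, from duplicates, is reported as log2 fold change.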

Chain of UniProt Q7Z5K2 (Q7Z5K2 whole entry, looked up): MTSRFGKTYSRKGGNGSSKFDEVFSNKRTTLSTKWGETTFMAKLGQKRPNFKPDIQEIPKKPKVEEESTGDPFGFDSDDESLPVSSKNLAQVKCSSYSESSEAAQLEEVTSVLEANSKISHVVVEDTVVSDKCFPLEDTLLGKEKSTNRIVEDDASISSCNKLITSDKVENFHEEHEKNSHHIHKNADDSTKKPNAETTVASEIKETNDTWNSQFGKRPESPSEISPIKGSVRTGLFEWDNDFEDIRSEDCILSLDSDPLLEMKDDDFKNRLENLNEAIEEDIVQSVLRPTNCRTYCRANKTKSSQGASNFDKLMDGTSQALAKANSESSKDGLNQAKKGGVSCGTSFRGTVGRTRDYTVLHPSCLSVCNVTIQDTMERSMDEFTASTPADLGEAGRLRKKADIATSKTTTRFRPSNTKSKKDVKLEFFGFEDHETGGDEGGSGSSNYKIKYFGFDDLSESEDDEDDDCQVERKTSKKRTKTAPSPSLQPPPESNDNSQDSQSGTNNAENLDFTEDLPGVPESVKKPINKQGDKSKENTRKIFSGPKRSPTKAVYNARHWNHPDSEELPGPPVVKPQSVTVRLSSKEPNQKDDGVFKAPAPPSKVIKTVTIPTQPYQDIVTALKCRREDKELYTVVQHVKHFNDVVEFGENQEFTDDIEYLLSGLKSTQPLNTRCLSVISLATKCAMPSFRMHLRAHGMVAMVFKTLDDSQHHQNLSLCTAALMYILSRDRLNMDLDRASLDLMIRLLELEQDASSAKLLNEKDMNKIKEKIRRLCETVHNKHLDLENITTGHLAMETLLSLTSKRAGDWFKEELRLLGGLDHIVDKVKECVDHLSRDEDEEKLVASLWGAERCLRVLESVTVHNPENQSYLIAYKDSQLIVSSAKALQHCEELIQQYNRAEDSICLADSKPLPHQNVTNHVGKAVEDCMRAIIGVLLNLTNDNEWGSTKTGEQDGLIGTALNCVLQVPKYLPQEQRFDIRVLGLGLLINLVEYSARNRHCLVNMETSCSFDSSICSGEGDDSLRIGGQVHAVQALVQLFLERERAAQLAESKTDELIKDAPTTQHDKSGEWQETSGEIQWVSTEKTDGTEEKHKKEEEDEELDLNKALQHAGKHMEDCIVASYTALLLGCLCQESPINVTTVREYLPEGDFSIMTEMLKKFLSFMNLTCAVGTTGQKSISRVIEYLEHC
Chain of UniProt Q96K49 (Q96K49 whole entry, looked up): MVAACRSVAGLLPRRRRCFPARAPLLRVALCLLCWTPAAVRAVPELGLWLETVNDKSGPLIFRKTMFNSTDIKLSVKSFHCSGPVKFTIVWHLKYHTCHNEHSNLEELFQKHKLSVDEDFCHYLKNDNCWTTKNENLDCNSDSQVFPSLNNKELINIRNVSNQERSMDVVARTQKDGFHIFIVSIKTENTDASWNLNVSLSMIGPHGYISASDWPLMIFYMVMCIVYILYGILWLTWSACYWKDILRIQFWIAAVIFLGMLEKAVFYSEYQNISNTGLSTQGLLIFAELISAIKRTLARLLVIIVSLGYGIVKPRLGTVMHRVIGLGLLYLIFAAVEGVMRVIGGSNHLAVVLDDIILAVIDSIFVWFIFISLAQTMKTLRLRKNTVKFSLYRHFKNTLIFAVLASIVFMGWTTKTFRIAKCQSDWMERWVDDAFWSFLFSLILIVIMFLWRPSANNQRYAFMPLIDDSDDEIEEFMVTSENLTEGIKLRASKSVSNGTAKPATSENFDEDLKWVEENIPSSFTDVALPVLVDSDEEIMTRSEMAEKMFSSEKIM
Chain of UniProt Q9UDW1 (Q9UDW1 whole entry, looked up): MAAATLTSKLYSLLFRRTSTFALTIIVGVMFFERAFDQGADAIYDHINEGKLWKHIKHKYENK
Chain of UniProt O95155 (O95155 whole entry, looked up): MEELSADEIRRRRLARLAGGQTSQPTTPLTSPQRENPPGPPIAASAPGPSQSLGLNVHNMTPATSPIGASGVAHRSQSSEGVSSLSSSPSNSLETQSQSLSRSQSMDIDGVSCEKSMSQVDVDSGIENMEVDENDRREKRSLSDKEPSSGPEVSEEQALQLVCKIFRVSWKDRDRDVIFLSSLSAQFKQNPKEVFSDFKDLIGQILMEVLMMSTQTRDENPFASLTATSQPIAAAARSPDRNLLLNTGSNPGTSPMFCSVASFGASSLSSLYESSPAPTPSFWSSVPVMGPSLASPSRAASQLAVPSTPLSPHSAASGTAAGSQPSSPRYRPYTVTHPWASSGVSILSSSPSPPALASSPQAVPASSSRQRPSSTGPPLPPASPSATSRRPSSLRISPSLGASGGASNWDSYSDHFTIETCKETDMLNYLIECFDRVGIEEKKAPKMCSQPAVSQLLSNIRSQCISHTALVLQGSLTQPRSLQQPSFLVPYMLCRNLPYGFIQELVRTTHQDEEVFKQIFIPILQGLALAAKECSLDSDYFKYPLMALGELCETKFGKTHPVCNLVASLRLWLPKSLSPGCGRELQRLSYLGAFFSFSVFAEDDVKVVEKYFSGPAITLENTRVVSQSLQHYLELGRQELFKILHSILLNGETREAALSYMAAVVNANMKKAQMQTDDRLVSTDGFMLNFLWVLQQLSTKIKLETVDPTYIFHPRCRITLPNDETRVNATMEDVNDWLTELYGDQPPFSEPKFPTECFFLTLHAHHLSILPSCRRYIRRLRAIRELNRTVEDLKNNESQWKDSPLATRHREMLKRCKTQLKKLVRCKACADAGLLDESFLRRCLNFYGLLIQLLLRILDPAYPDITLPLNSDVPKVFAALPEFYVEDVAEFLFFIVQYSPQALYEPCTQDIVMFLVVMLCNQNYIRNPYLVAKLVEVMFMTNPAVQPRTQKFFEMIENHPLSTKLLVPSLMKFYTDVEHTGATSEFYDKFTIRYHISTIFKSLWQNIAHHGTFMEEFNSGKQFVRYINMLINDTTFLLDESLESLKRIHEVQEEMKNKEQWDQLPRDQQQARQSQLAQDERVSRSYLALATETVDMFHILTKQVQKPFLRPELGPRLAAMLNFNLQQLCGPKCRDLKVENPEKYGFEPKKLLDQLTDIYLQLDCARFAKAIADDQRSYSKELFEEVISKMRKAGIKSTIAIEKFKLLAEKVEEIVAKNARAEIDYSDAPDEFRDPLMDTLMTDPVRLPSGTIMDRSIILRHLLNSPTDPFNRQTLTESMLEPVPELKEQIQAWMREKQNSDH
Chain of UniProt O60763 (O60763 whole entry, looked up): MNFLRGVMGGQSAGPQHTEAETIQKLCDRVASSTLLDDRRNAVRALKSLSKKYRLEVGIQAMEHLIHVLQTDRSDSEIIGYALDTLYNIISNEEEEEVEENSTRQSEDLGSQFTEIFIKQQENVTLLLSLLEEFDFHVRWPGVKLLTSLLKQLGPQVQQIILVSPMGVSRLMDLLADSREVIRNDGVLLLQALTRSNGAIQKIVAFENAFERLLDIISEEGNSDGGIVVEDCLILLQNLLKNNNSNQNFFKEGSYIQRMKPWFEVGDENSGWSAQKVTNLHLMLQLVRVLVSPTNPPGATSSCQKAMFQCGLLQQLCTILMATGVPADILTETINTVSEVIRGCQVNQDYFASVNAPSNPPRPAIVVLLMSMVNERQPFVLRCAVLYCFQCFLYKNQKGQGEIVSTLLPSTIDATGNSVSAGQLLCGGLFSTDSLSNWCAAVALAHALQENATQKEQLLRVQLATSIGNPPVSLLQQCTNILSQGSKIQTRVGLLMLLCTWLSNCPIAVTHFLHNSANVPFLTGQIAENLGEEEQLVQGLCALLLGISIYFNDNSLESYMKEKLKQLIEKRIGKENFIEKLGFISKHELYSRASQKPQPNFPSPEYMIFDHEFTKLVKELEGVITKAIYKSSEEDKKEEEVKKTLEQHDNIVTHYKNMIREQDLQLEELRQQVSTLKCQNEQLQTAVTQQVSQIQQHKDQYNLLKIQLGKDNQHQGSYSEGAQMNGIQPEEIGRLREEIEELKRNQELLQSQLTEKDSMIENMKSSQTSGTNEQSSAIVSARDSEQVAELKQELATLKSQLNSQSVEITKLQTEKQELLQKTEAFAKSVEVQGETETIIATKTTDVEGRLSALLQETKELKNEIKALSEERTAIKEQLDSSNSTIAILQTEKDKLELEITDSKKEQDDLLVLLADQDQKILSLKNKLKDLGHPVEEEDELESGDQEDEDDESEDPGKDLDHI
Chain of UniProt O94874 (O94874 whole entry, looked up): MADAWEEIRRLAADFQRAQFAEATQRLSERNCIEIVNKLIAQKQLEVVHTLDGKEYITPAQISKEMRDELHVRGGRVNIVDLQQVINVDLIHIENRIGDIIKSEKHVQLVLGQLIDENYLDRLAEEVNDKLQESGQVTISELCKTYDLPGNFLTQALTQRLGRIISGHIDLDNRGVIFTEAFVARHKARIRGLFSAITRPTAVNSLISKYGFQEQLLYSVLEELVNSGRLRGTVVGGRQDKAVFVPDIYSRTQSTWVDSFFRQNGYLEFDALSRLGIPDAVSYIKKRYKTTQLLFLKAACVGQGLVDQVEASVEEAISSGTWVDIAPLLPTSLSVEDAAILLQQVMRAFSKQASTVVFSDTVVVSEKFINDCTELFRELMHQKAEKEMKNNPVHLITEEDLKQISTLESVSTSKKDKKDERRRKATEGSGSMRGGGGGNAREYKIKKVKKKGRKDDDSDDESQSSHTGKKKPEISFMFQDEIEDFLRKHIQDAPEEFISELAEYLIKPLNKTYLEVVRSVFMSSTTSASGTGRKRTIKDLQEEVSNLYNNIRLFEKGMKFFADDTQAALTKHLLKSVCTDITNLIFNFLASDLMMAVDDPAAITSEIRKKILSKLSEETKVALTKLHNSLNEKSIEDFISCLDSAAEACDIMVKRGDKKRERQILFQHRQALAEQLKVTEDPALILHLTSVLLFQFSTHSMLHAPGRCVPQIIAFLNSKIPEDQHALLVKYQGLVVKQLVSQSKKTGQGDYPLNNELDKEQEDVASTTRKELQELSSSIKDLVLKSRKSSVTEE
Chain of UniProt Q969T4 (Q969T4 whole entry, looked up): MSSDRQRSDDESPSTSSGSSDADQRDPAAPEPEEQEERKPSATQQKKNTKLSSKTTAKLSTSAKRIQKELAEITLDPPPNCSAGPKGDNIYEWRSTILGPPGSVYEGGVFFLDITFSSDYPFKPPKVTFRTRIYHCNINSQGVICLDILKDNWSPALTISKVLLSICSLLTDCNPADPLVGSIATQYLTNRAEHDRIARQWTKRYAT

log2 fold change, inactive:
VTA1 (UniProt Q9NP79) 0.035
UBE4B isoform 4 (UniProt O95155) -0.019
USO1 isoform 2 (UniProt O60763) -0.017
VPS16 (UniProt Q9H269) -0.039
WAPL isoform 3 (UniProt Q7Z5K2) 0.04
VTI1A (UniProt Q96AJ9) -0.001
VPS8 (UniProt Q8N3P4) -0.018
UFL1 (UniProt O94874) -0.013
UTP4 (UniProt Q969X6) -0.042
UTP14A (UniProt Q9BVJ6) -0.285
UGGT1 (UniProt Q9NYU2) -0.017
VPS18 (UniProt Q9P253) 0.086
UBA6 0.016
TMEM161A (UniProt Q9NX61) -0.05
TNFRSF10A (UniProt O00220) -0.082
TRMT61A (UniProt Q96FX7) -0.11
TRAPPC8 (UniProt Q9Y2L5) 0
UBE2S (UniProt Q16763) -0.002
UBE2E3 (UniProt Q969T4) -0.028
UCHL5 (UniProt Q9Y5K5) 0.012
VTI1B (UniProt Q9UEU0) 0
TNPO1 (UniProt Q92973) -0.034
UQCR10 (UniProt Q9UDW1) 0.072
TMEM87B (UniProt Q96K49) -0.077
